Each structure is given as a SMILES string. About 83,000 compounds went through this panel and 20% of them were active in at least one assay; those are over-represented in the sample as a whole.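 In brief: 96-well plates, 48 h treatment, single concentration, percent growth endpoint.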 Unmarked numbers belong to inactive results. Calls of active or inactive are those of the source. The calls were made as follows: active = growth percent below 10; inactive = the rest.

The assay deals with T-47D breast. The assay can be described thus: NCI-60 one-dose screen, 48 h (100 = growth as untreated, 0 = no growth, -100 = all killed). Particulars: 10 µM unless noted.
As for `COc1ccc(-c2cc3c(C)nc(N)nc3n(C3CCC(OCCO)CC3)c2=O)cn1` (stereo not drawn), the growth was -50.5% (active).

Take `Cc1c(Cn2c(C)nc3c(C(=O)O)cc(N4CCOCC4)cc32)cccc1C(F)(F)F`: the growth is 69.2%.

For `Cc1nc2ccc(-n3ncc(C(=O)c4cc5ccccc5[nH]4)c3N)cc2[nH]1`, the growth is 34.9%.

As to `Cc1cn(-c2cc(NC(=O)c3ccc(C)c(Nc4nccc(-c5cnccn5)n4)c3)cc(C(F)(F)F)c2)cn1`, the growth is 66.7%.

For `C=CC(=O)N1CCC[C@H](n2c(=O)n(-c3ccc(Oc4ccccc4)cc3)c3c(N)ncnc32)C1`, the growth is 37.7%.

For `CC(C)OP(=O)(CCC(=O)c1c[nH]c2ccccc12)OC(C)C`, the growth is 89.5%.

Turning to `O=C1/C(=C\c2cccc(OCCCCCOc3ccc(Cl)cc3)c2)N=C2SCCCN12`, the growth is 26.4%.

Regarding `COC(=O)CCCNc1c(-c2c(O)c(O)cc3c(O)c(-c4c(C)cc5c(-c6nc7ccccn7c6NCCCC(=O)OC)c(O)c(O)cc5c4O)c(C)cc23)nc2ccccn12`, the growth was 26.1%.

As for `Cc1nn(-c2nc3ccccc3[nH]2)c2c1C(c1ccc(OCc3ccc(F)cc3)cc1)CC(=O)N2` (stereo not drawn), the growth is 71.3%.

Regarding `CCCC(=O)OCC1OC(n2cnc3c(=S)nc(N)[nH]c32)C(OC(=O)CCC)C1OC(=O)CCC` (stereo not drawn), the growth was 33.4%.

As for `CNC(=O)c1cccc2cc(Oc3ccnc4cc(OCC5(N)CC5)c(OC)cc34)ccc12`, the growth was 92.2%.

For `O=C(Nc1ccc(Nc2ncnc3sc4c(c23)CCOC4)cc1)Nc1ccc(Cl)c(C(F)(F)F)c1`, the growth is 81.8%.

Take `O=C1CC(c2ccc3c(c2)OCO3)c2ncn(-c3ccc(Cl)cc3)c2N1` (stereo not drawn): the growth is 41.3%.

With `Cc1ccc(N=C2CSc3nnc(-c4csc5c4CCCC5)n3N2)cc1`, the growth was 48.2%.

Take `CCc1ccc(/C=C/c2ccc(O)c3ncccc23)[n+](C)c1`: the growth was 31.2%.

On to `CS(=O)(=O)CCNCc1ccc(-c2ccc3ncnc(Nc4ccc(OCc5cccc(F)c5)c(Cl)c4)c3c2)o1`, for which the growth was -11.9% (active).

Take `COc1ccc(Nc2ncccc2NC(=O)c2cn(Cc3cccc(Oc4ccccc4)c3)nn2)cc1`: the growth was 79.1%.

Take `COc1cc2c(Oc3ccc(NC(=O)C4(C(=O)Nc5ccc(F)cc5)CC4)cc3F)ccnc2cc1OCCCN1CCOCC1`: the growth is 0.289% (active).

On to `Cc1cnc(Nc2ccc(OCCN3CCCC3)cc2)nc1Nc1cccc(S(=O)(=O)NC(C)(C)C)c1`, for which the growth is 12.5%.

Consider `N#CC(C#N)=NO`, for which the growth is 102%.

Regarding `Cc1sc2c(c1C)c(=O)nc1c(-c3nc(-c4ccccc4)cs3)n[nH]n12`, the growth was 83.9%.

Regarding `C=CC(=O)N1CCC(Oc2cc3c(Nc4ccc(Cl)c(Cl)c4F)ncnc3cc2OC)CC1`, the growth is -4.87% (active).

Take `Cc1cn(-c2cc(NC(=O)c3ccc(C)c(Nc4nccc(-c5cccnc5)n4)c3)cc(C(F)(F)F)c2)cn1`: the growth was 45.6%.

Turning to `Cc1cccc(Cl)c1NC(=O)c1cnc(Nc2cc(N3CCOCC3)cc(S(C)(=O)=O)c2)s1`, the growth is -15.6% (active).

In the case of `COc1cc(C2CC(c3ccc(Cl)cc3)=NN2c2ccc(Cl)cc2)cc(OC)c1OC` (stereo not drawn), the growth is 86.1%.

Regarding `CCc1cc2c(c3ccc(C(=O)CBr)cc13)CCCC2`, the growth is 71.2%.

Regarding `CC(N)C(Cc1ccc(Cl)cc1)c1ccc(Cl)cc1` (stereo not drawn), the growth was 54.8%.

For the compound `C=CC(=O)Nc1cccc(Oc2nc(Nc3ccc(N4CCN(C)CC4)cc3)nc3ccsc23)c1`, the growth was -51% (active).

For `O=C(c1c(F)ccc(NS(=O)(=O)N2CC[C@@H](F)C2)c1F)c1c[nH]c2ncc(-c3cnc(C4CC4)nc3)cc12`, the growth was 9.33% (active).

In the case of `CCN(CCN(C)C)C(=O)CNCc1cc(C(N)=O)ccn1`, the growth was 104%.

On to `CCc1cc2c(cc1N1CCC(N3CCOCC3)CC1)C(C)(C)c1[nH]c3cc(C#N)ccc3c1C2=O`, for which the growth is -26.7% (active).

Regarding `O=C(Cc1ccc(-c2ccc(OCCN3CCOCC3)cc2)cn1)NCc1ccccc1`, the growth was 34.2%.

Consider `c1cn2cc(-c3ccc4cn[nH]c4c3)nc(Nc3ccc(N4CCOCC4)cc3)c2n1`, for which the growth is 49.2%.

`N#CCNC(=O)c1ccc(-c2ccnc(Nc3ccc(N4CCOCC4)cc3)n2)cc1`: the growth is 63.5%.

As to `Cc1cccc(Cl)c1NC(=O)c1cnc(Nc2cc(N3CCOCC3)cc(N3CCOCC3)c2)s1`, the growth was 0.787% (active).

Consider `Cc1cc(Nc2cc(N3CCN(C)CC3)nc(/C=C/c3ccccc3)n2)n[nH]1`, for which the growth was -24.7% (active).

For `Cc1cc(N(CCNc2ccnc3cc(Cl)ccc23)Cc2cccs2)nc(Cl)n1`, the growth is -34.3% (active).

On to `NC(=O)c1n[nH]n2c1nc(=O)c1c3c(sc12)CCCC3`, for which the growth is 96.2%.

Values taken from PubChem BioAssay (NCI).
